In the library only some 3.8% were active in any assay of this set; here they are far more common.
Nrf2 inh: Nrf2 pathway inhibition | A549 ARE-Fluc reporter, luciferase luminescence, 18-24 h | Potency, µM (titrated, usually from 46 µM), most hits filed as inhibitors | hit rate 2.1% among 360,000; also: nearly all actives have a fitted effect of over 60% in size
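A549 ARE_Fluc cells (5000/well, 5% FBS OPTI-MEM) pre-incubated 2 h, then treated with compounds 18-24 h at 37C/5% CO2 in concentration-response. CellTiter-Fluor viability read first; BugLite luciferase luminescence after 15 min at room temperature gives Nrf2 activity.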
ATXN viability: reduces viability in counter-screen for ATXN expression inhibitors | S2 cells (HEK-293 line with an ATXN2-luciferase reporter) viability, CellTiter-Fluor protease fluorescence, 24 h | Potency, µM (top dose mostly 56.7 µM), hits mostly cytotoxic | hit rate 0.49% among 400,000; also: nearly all actives have a fitted effect of over 40% in size
HepG2 tox-1: counter-screen for TGF-b inhibitors: cytotoxicity in HepG2 cells | hit rate 0.76% among 410,000 | HepG2 CAGA-GFP viability, ATP luminescence, 18 h | Potency, µM (highest dose often 46.1 µM), actives largely listed as cytotoxic
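CellTiter-Glo luminescence gave cytotoxicity after 18 hours at 37 degrees C. The cells were HepG2 CAGA-GFP in 1% FBS DMEM, stimulated with 500 pg/mL TGF-beta after compound addition. %Activity was normalised to no-cell wells (complete cell-killing) and DMSO (no toxicity), and curves were fitted and classified.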
TGFb SMAD3 inh: blocks TGF-b signaling. HepG2 CAGA-GFP TGF-b/SMAD3 reporter, GFP fluorescence, 18 h; TGF-beta stimulated, 500 pg/mL final. Potency, µM (series often up to 46.1 µM), actives largely listed as inhibitors. hit rate 1.2% among 410,000; also: nearly all actives have a fitted effect of over 65% in size
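TGF-beta reporter screen: HEPG2 CAGA-GFP, 1% FBS, 500 pg/mL TGF-beta final, 18 h; per-cell GFP summed per well; curves fitted and categorized by class.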
ATXN2 expr inh: reduces ATXN2 reporter expression in HEK-293 cells; HEK-293 ATXN2-luciferase reporter, luminescence, 24 h; AID 1745845; Potency, µM (series often up to 57 µM), usual class: inhibitors; hit rate 0.72% among 360,000; also: nearly all actives have a fitted effect of over 55% in size
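ATXN2-luciferase reporter cells (luciferase flanked by upstream and downstream ATXN2 gene portions) were treated 24 h at 37 °C with compounds at up to 57 uM. SteadyGlo luminescence gave expression; GF-AFC fluorescence gave viability.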
A549 tox: kills or reduces viability of A549 cells in Nrf2 counter-screen; A549 ARE-Fluc cells, CellTiter-Fluor viability, 18-24 h; hit rate 0.16% among 390,000; Potency, µM (series often up to 46 µM), usual class: inhibitors; AID 504648
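A549 ARE_Fluc cells in 5% FBS OPTI-MEM were exposed to compounds in concentration-response for 18-24 h at 37 deg C. Viability was read by CellTiter-Fluor fluorescence (Ex 405/Em 525) after 30 min, before the luciferase read.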
TGFb confirm: TGF-b pathway inhibition, cherry-pick retest | shares compounds with TGFb SMAD3 inh | HepG2 CAGA-GFP TGF-b reporter, GFP fluorescence, 18 h; cells stimulated with TGF-beta, 500 pg/mL | Potency, µM (series often up to 46.1 µM), hits mostly inhibitors | hit rate 63% among 1,600 | AID 720534; also: nearly all actives have a fitted effect of over 65% in size
HepG2 tox-2: HepG2 cytotoxicity, TGF-b inhibitor counterscreen; shares compounds with TGFb SMAD3 inh; hit rate 27% among 1,600; Potency, µM (series often up to 46.1 µM), most hits filed as inhibitors; AID 720535; HepG2 CAGA-GFP viability, ATP luminescence, 18 h; cells stimulated with TGF-beta, 500 pg/mL; also: nearly all actives have a fitted effect of over 70% in size
TGFb CCL64 inh: TGF-b inhibition, CCL64 orthogonal assay | AID 720536 | CCL64 CAGA-GFP reporter, TGF-b stimulated, GFP fluorescence, 18 h | shares compounds with TGFb SMAD3 inh | hit rate 41% among 1,600 | Potency, µM (series often up to 46.1 µM), usual class: inhibitors; also: nearly all actives have a fitted effect of over 65% in size
COP TGFb inh: blocks TGF-b signaling in HepG2 COP reporter; shares compounds with TGFb SMAD3 inh; HepG2 COP-GFP TGF-b reporter, GFP fluorescence, 18 h; cells stimulated by added recombinant TGF-beta; Potency, µM (top dose mostly 46.1 µM), most hits filed as inhibitors; hit rate 3% among 1,600; also: nearly all actives have a fitted effect of over 70% in size
A number is an active result; - = inactive; ? = inconclusive; . = no result shown; [ ] = remark or other dose. Calls follow the shape of the dose curve; as a rule, active = well fitted curve in the direction sought with a large enough effect; inconclusive = small, poorly fitted or top-dose-only effect, or another doubt; inactive = no such curve, though single readings can be large; an effect the other way counts as inactive or inconclusive.

SMILES	Nrf2 inh	ATXN viability	HepG2 tox-1	TGFb SMAD3 inh	ATXN2 expr inh	A549 tox	TGFb confirm	HepG2 tox-2	TGFb CCL64 inh	COP TGFb inh
CN1CCN(S(=O)(=O)c2cccc(C(=O)Nc3nc(-c4ccccc4)cs3)c2)CC1	-	-	-	?	-	-	.	.	.	.
CCCNC(=O)C1(C)CCCN(C(=O)COc2ccc(Cl)cc2Cl)C1 (stereo not given)	.	-	-	-	-	.	.	.	.	.
Oc1ccc(CN2CCN(c3ccccc3)CC2)c2cccnc12	?	-	-	?	?	-	.	.	.	.
CCO[C@H](Cc1ccc(OCCc2ccc(OS(C)(=O)=O)cc2)cc1)C(=O)O	.	-	.	.	-	.	.	.	.	.
CC(C)C(=O)N1CCN(c2ccc(NC(=O)c3ccc([N+](=O)[O-])o3)cc2)CC1	-	-	-	?	-	?	5.8µM	10.3µM	?	-
O=C(Nc1ccc([N+](=O)[O-])cc1)Nc1ccon1	-	-	-	10µM	-	-	?	-	?	-
Nc1ncnc2c1ncn2Cc1c(F)cccc1Cl	.	-	.	.	-	.	.	.	.	.
O=C(Nc1nc2ccc(F)cc2s1)c1ccc([N+](=O)[O-])o1	.	?	-	5.6µM	.	.	4.6µM	9.2µM	?	-
NC(c1csc(NC(=O)Nc2cccc(Cl)c2)n1)c1ccccc1Cl (stereo not given)	.	?	-	10µM	?	.	18µM	?	?	-
CN(C)CCN(C)C1CN(Cc2ccc(F)cc2)S(=O)(=O)C1 (stereo not given)	.	-	-	?	-	.	-	-	-	-
Cc1sc2c(c1C)c(=O)n(-c1cccc(C(F)(F)F)c1)c(=O)n2Cc1ccccc1C#N	-	-	-	-	-	-	.	.	.	.
Cc1ccc(NC(=O)c2sc(Cl)nc2C)c(C)c1	-	-	-	-	-	-	.	.	.	.
CCOC(=O)CNC(=O)CSc1nnc(Cn2c(=O)sc3ccccc32)n1-c1ccccc1C	.	-	-	?	-	-	?	-	-	-
CC(=O)n1nc(-c2ccncc2)nc1SCC(=O)Nc1cccc(Cl)c1	-	-	-	4µM	-	-	3.7µM	-	7.3µM	-
Cc1cc2nc(-c3ccc(F)cc3)c(CC(C)(C)C)n2c(C)c1Br	.	?	-	10µM	-	.	?	?	?	-
Cc1nc(SCCc2nc3ccccc3[nH]2)c2oc3ccccc3c2n1	-	-	-	-	-	-	.	.	.	.
Cc1cccc(NS(=O)(=O)c2ccc(-c3cnc(C4CC4)o3)cc2)c1C	-	?	-	14.1µM	.	-	1.84µM	?	4.11µM	-
COC(=O)c1sccc1NC(=O)CN1CCN(c2ccc(F)cc2)CC1	-	-	-	11µM	-	-	?	?	-	-
CCCSc1ncnc2[nH]ncc12	-	-	-	-	-	-	.	.	.	.
Cn1nc(-c2ccccc2)cc1NS(=O)(=O)c1ccc(C#N)cc1	-	-	-	-	-	-	.	.	.	.
COc1cc(C(=O)N/N=C(\C)c2ccccn2)cc(OC)c1OC	-	-	-	1.3µM	-	?	7.3µM	-	3.7µM	-
O=C1CC[C@@H](O)CCN1CC[C@H](Sc1ccccc1)c1ccccc1	-	-	-	-	-	-	.	.	.	.
COc1ccc2c(c1)sc1nc(-c3ccccc3)cn12	18.4µM	-	-	10µM	?	-	?	?	14.6µM	-
CCCn1c(N)c(C(=O)CSc2nnc(-c3cccs3)n2C2CC2)c(=O)[nH]c1=O	-	-	-	-	-	-	.	.	.	.
O=C(Nc1ccccc1C(=O)Nc1nnc(C(F)(F)F)s1)c1ccccc1Cl	6.5µM	?	-	3.5µM	13µM	16µM	5.8µM	4.1µM	6.5µM	-
SMILES	Nrf2 inh	ATXN viability	HepG2 tox-1	TGFb SMAD3 inh	ATXN2 expr inh	A549 tox	TGFb confirm	HepG2 tox-2	TGFb CCL64 inh	COP TGFb inh
Oc1c(CN2CCCCC2)cc(Br)c2cccnc12	?	3.5µM	-	2.8µM	4µM	-	21µM	?	7.3µM	-
O=C1C=C(NC2=CC3OC(c4ccccc4)OCC3OC2=O)CCC1 (stereo not given)	-	?	-	10µM	-	?	10µM	?	13µM	-
N#Cc1ccc(NC(=O)Cn2cnc(S(=O)(=O)N3CCCC3)c2)cc1	-	-	-	-	-	-	.	.	.	.
CC[C@]12c3[nH]c4ccc(Cl)cc4c3CCN1C(=O)[C@@H](CC(=O)NCC13CC4CC(CC(C4)C1)C3)C[C@@H]2C(=O)N1CCN(C(=O)C2CC2)CC1	23.1µM	?	-	10µM	25.1µM	-	9.2µM	?	23.1µM	-
c1ccc(C[C@H]2CN=C(Nc3ccccc3)N2CC2CCC2)cc1	-	-	-	-	-	-	.	.	.	.
COc1ccccc1CNS(=O)(=O)c1ccc2c(c1)CC(C)N2C(=O)C1CCC1 (stereo not given)	18µM	-	-	14µM	-	-	18µM	-	-	-
Cc1ccc(NC(=O)C2CCCN(c3ncnc4c3nc3n4CCCCC3)C2)cc1Cl (stereo not given)	-	-	-	?	-	-	.	.	.	.
CCCCN(C(=O)Cc1ccc(S(=O)(=O)N2CCOCC2)s1)c1c(N)n(CCCC)c(=O)[nH]c1=O	-	-	-	?	-	-	-	-	-	-
CC1=C(CO)C(=O)OC([C@@H](C)C2CC[C@H]3C4C[C@H]5O[C@]56[C@@H](O)C=CC(=O)[C@]6(C)C4CC[C@]23C)C1 (stereo not given in full)	13µM	5.6µM	-	2.8µM	3.2µM	-	0.58µM	2.3µM	1.2µM	?
CC(C)(C)c1ccc(C(=O)NCc2ccc(Cl)cc2)cc1	?	-	-	-	-	-	.	.	.	.
O=C(COc1cccc2ccccc12)Nc1ccc(Cl)cc1C(=O)O	?	-	-	11µM	-	-	16µM	8.2µM	?	-
Cc1ccc(/C=N/Nc2nncc(-c3ccccc3)n2)o1	-	-	-	-	-	-	.	.	.	.
CC(CCc1ccccc1)NC(=O)C(Cc1ccccc1)NC(N)=O (stereo not given)	-	-	-	-	-	-	.	.	.	.
O=C(N/N=C/c1ccccc1O)c1cccc2ccccc12	-	-	-	8.9µM	.	-	?	?	?	-

Assay outcomes: PubChem, National Center for Advancing Translational Sciences (NCATS)
